Source: ChEMBL document CHEMBL4513216, “Probing the Open Global Health Chemical Diversity Library for Multistage-Active Starting Points for Next-Generation Antimalarials” (ACS Infect Dis, 2020)
Hit rate of the full screen: of about 69,000 compounds, about 8,600 (12%) showed an effect of 50% or more. The sample holds strong results, similar compounds and a random draw of the others, so the mix is not that of the screen.

tested on: Plasmodium berghei; test: Screen against P. berghei liver stage (PbLuc), transformed with Luciferase, at 10uM; type: functional, HepG2; conditions: tested at 10 uM

Row | SMILES | INHIBITION [%]
1 | CN(C)c1ccc(C(=O)N2CCC(c3cc4ncccc4[nH]3)CC2)cc1 | 57.7
2 | Cc1ccc(CN(Cc2ccncc2)C2CCN(C)CC2)s1 | -6.73
3 | CC(=O)NCC(=O)N1CC[C@H](OCC2CC2)[C@@H]1Cc1cccnc1 | 4.92
4 | Cc1noc(C)c1CNC(=O)N1CCC(Cc2cnn(C)c2)C1 (stereo not drawn) | 20.2
5 | Cc1cc(CN2C[C@H](N3CCOCC3)[C@@H]3OCCC[C@@H]32)oc1C | 26.4
6 | O=C(NCc1ccnc(OCC(F)(F)F)c1)NCC1COCCO1 (stereo not drawn) | 4.12
7 | CC(C)Cc1noc(C2CCN(C(=O)c3cccs3)CC2)n1 | 17
8 | CCS(=O)(=O)N1CC[C@@H]2[C@H]1CCC(=O)N2CCOC | 24.9
9 | C[C@H]1C[C@H]2CN(Cc3ccccn3)CC[C@@H]2O1 | 46.2
10 | CCN1c2ccc(-c3cncn3CCCn3ccnc3C)cc2CC1C (stereo not drawn) | 36
11 | Cc1cnc(N)c(C(=O)C2CCN(C(=O)c3cnc(C)nc3C)CC2)c1 | -2.11
12 | Cc1nc(CC2CCCN(Cc3nc4ccccc4c(=O)[nH]3)C2)no1 (stereo not drawn) | 45.2
13 | COc1ncccc1CN1C[C@H]2CCN(c3ccc(C)nn3)C[C@H]2C1 | 41.4
14 | Cc1cc(NC(=O)CNCc2csc(-c3cnccn3)n2)ccc1Cl | 52.2
15 | CNc1ncc(CN(C)C2CCN(C(C)C)CC2)cn1 | -52.2
16 | COc1ccc(C(=O)CCc2nc(C3CC3)no2)cc1 | -23.3
17 | COc1cc(CNc2nncs2)cc(OC)c1OC | 80.8
18 | CCc1ncc2c(n1)CN(Cc1cc(C)on1)CC2 | 35.4
19 | COc1c(CNCCNC(=O)c2ccc(C)cc2)c(C)nn1C | 52.7
20 | Cc1nn(C)cc1S(=O)(=O)NC1(CN2CCOCC2)CCCCC1 | 28
21 | CCc1ccc(C(=O)N2CCCCC2CNS(C)(=O)=O)o1 (stereo not drawn) | -23.5

Row | SMILES | INHIBITION [%]
22 | O=C(CCc1cccc(Cl)c1Cl)N1CCOCC1c1ncon1 (stereo not drawn) | 33.8
23 | Cc1sc2c(C3CCCN(S(C)(=O)=O)C3)nc(C)n2c1C (stereo not drawn) | -22.6
24 | Cc1nn(C)cc1CN(C)C(=O)c1cnccn1 | 8.7
25 | Cc1ccc(Cn2ccc(NS(C)(=O)=O)n2)cc1 | -36.5
26 | Cc1cc(C)nc(N2Cc3cnn(Cc4ccc(F)cc4)c3C2)n1 | 22.4
27 | CN1CCOC(CNCc2coc(-c3cccc(Cl)c3)n2)C1 (stereo not drawn) | 33.7
28 | O=C(CN1CCN(CC(O)C2CC2)CC1)NCc1ccccc1Cl (stereo not drawn) | 17.6
29 | NC(=O)C1CCN(C(=O)c2cc(Br)ccc2-n2cnnn2)CC1 | 28.6
30 | COC1CN(C(=O)Nc2ccccc2)CCC(=O)N(C)c2ccccc21 (stereo not drawn) | 13.1
31 | Cc1cc(C)n(Cc2cccc(C(=O)N(CCC#N)CCC#N)c2)n1 | 56
32 | Cc1nnc(N2C[C@@H](Oc3ccccn3)[C@H]3OCCC[C@H]32)s1 | -23.8
33 | CN(C)c1ncc(-c2cc(C(=O)NCCC#N)n(CC3CC3)c2)cn1 | -2.35
34 | COCC(=O)NC[C@]12COC[C@H]1CN(c1ncc(F)cn1)C2 | -22.1
35 | COc1ccc2c(c1OC)Cc1c-2nc(N)c(C#N)c1C1CCOC1 (stereo not drawn) | 40.5
36 | O=C(CCn1c(C(F)(F)F)cc2cccnc21)N1CCC(O)CC1 | 29.2
37 | Cc1ccc(S(=O)(=O)NC(C)(C)CN)c(F)c1 | -21.8
38 | CCc1cc(N(C)Cc2ccncn2)n2nc(C)c(C)c2n1 | 42.3
39 | COCCN1CCC(CN(Cc2ccncc2)C2CCCCC2)CC1 | -32.1
40 | Cc1cc(C)n(CC(C)NCc2nncn2C2CCCCC2)n1 (stereo not drawn) | -47.9
41 | Cn1cnc2c1CCN(c1ccnc(-c3ccccc3)n1)C2 | 61.2
42 | O=C(NCCc1ccco1)Nc1cc(C(F)(F)F)c[nH]c1=O | 4.8

Row | SMILES | INHIBITION [%]
43 | Cc1cnc(CN2C[C@H]3CC(Oc4ccccc4)C[C@H]3C2)cn1 (stereo partly drawn) | 30.4
44 | Cn1cc(C(O)CNC(=O)c2cc(Br)ccc2Cl)cn1 (stereo not drawn) | 19.8
45 | O=C(CSc1ccc(Br)cc1)NS(=O)(=O)c1ccc2c(c1)OCCO2 | 30.55
46 | O=S(=O)(NCCn1ccc(-c2ccccn2)n1)C1CCCCC1 | 40
47 | CCCC1(CO)CCCN(Cc2nccs2)C1 (stereo not drawn) | 81.6
48 | CN(Cc1nccs1)C1CCN(c2cccc(-c3cscn3)c2)CC1 | 63.6
49 | CC(C)N1CCC(Nc2ccn(C)n2)C1=O (stereo not drawn) | 23.1
50 | Cn1cc(CNC2CCCOc3c2ccc2ccccc32)cn1 (stereo not drawn) | -28.7
51 | COc1cccc(OCCNS(=O)(=O)Cc2ccccc2)c1 | 10.7
52 | O=C(NC1CCCN(c2ccccc2Cl)C1)c1nc(=O)[nH][nH]1 (stereo not drawn) | -6.05
53 | CNCc1cc(F)ccc1Oc1ccc(F)cc1 | 29.3
54 | COCCOC1CCN(C(=O)NCc2cc(C)oc2C)CC1 | 53.7
55 | CSCc1ccc(C(=O)NCCCNc2ccc(C(F)(F)F)cn2)cc1 | 60.95
56 | CO[C@@H]1CO[C@@]2(CCCN(C(=O)N3CCCC3)C2)C1 | 33.1
57 | Cc1nc(C)n(CC2CCCCN2CCOc2ccc(C#N)cc2)n1 (stereo not drawn) | 42
58 | O=C(NCCCNC(=O)c1cccc(O)c1)Nc1ccc(Cl)cc1 | 45.5
59 | COc1ccc(OC)c(NC(=O)CSc2ccc3nncn3n2)c1 | 7.25
60 | CCc1nc(NCc2ccccn2)c2c(n1)c(C)nn2C | 42.1
61 | CC(=O)N1CCn2cc(CNC(=O)c3cccn3C)nc2C1 | 38.1
62 | c1ccc(CCN2CCC(OCC3CCCCO3)CC2)nc1 (stereo not drawn) | 7.24
63 | NCC1CCCN(c2nc(-c3ccccc3)nc3c2CCNCC3)C1 (stereo not drawn) | 19.5
